A selection: hits, their analogues and other compounds. The true share with any hit is near 3.5%.
GPR151 ag: activates the human receptor GPR151; Q8TDV0; PathHunter beta-arrestin GPR151 cells, luminescence; activation, % at 11.2 µM; 650,000 compounds, 1% hits; AID 1508602; in the data active means activation above about 4.9%;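 further: 0% = median of compound wells and 100% = cells with positive control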
TEAD-YAP block: TEAD-YAP interaction inhibition. HEK-TIYL cells, TEAD-Gal4/YAP UAS-luciferase luminescence. 640,000 compounds, 1.4% hits. inhibition, % at 9.12 µM; in the data active means inhibition above about 32%;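 further: 0% = median of test compound wells and 100% = reference inhibitor wells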
FBW7 act: human FBW7 E3 ligase activation, primary screen | Q969H0 | normalized activity (activation), % at 26.1 µM | 650,000 compounds, 0.13% hits | AlphaScreen FBW7–phospho-cyclin E peptide binding, activator screen | AID 1259310; in the data active means normalized activity above about 1.9%;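 further: purified mutant Fbw7 with reduced substrate affinity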
MITF primary: inhibitors of human MITF | AlphaScreen MITF homodimerization, bead proximity signal | inhibition, % at 2.6 µM | 650,000 compounds, 0.91% hits; in the data active means inhibition above about 50%;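 further: 0% = vehicle wells with protein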
Target sequence (O75030 whole entry, looked up): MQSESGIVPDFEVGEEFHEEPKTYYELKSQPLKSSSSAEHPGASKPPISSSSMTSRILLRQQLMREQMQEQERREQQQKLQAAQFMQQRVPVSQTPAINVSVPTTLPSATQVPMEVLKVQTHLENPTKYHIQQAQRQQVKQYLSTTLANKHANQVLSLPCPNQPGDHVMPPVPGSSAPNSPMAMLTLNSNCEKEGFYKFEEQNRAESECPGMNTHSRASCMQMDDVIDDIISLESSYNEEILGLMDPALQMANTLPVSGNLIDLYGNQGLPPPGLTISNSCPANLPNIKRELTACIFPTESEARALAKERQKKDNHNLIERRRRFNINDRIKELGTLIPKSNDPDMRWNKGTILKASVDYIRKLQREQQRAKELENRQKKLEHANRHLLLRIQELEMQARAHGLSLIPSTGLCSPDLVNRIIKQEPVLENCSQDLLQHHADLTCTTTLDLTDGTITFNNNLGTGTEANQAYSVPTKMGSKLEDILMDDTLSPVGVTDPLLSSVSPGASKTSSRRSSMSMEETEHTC
MITF confirm: human MITF inhibition, confirmation. shares compounds with MITF primary. 4,700 compounds, 16% hits. AlphaScreen MITF homodimerization, biotin/His-MITF beads. inhibition, % at 2.6 µM;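 active means inhibition above a cutoff derived from the DMSO control wells, cut at about 28% in these data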;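 further: 0% = MITF dimer wells with DMSO only; inhibitors lower the bead chemiluminescence by keeping MITF from dimerizing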
AlphaScreen DR: AlphaScreen optical interference, dose response counter-screen. shares compounds with MITF primary. AlphaScreen optical interference counterscreen, cell-free. IC50, µM. 480 compounds, 6% hits. AID 1259373; call rule not given here
AlphaScreen intf2: AlphaScreen optical interference, counter-screen; inhibition, % at 2.6 µM; LysRS AlphaScreen counterscreen, signal interference, triplicate; 4,700 compounds, 7.6% hits; shares compounds with MITF primary;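 active means inhibition above a cutoff derived from the DMSO control wells, cut at about 30% in these data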
* hit, by the source's call; · = not tested or not shown.

SMILES	GPR151 ag	TEAD-YAP block	FBW7 act	MITF primary	MITF confirm	AlphaScreen intf2	others
CCCCS(=O)(=O)N1CCc2nc(COc3ccccc3)c3c(c2C1)CO[C@@H](C)C3	1	·	0	20	·	·
COc1cccc(CN2CCN(Cc3cc(OC)ccc3OC)CC2)c1	1	8	0	75*	-4	1
O=C(COC(=O)C12CC3CC(CC(O)(C3)C1)C2)Nc1cccc2nsnc12	0	-9	0	0	·	·
Cc1onc(-c2ccccc2)c1C(=O)Nc1cccc(C#N)c1	0	8	1	70*	9	9
CCCOC(=O)C(C)Nc1n[nH]c(=S)[nH]c1=O (stereo not given)	0	-3	-1	55*	-1	20
Cc1nc(N)n(N)c(=O)c1CCCN1C(=O)c2ccccc2C1=O	-2	-61	0	2	·	·
CCCCN(CC)C(=O)c1sc2ncnc(N3CCN(c4ccccc4OC)CC3)c2c1C	-1	-5	0	0	·	·
N#CCSc1nc2ccccc2c(=O)n1NC(=O)c1ccccc1	-8	82*	0	67*	2	10
CC(C)(C)NCC(O)COc1cccc2c1CC(O)C(O)C2 (stereo not given)	-1	17	0	5	·	·
Clc1ccc(OCCN2CCNCC2)c(Br)c1	2	13	0	65*	-13	-2
Cc1ncn(-c2ccc(Nc3cc(-c4nocc4C)ccn3)cc2)n1	-1	-64	0	21	·	·
Fc1ccc(-c2nc(-c3ccccc3)no2)cc1	0	-34	1	17	·	·
C=CCNC(=S)/N=C1/N=C2C=CC(Cl)=CN2Cc2ccccc21	-2	-7	0	14	·	·
COc1ccc(C(=O)C2CCN(C(=S)NCC3CCCO3)CC2)cc1 (stereo not given)	-1	10	1	85*	12	8
COc1ccc(CCNC(=O)CN2CCN(Cc3nc(-c4ccco4)cs3)CC2)cc1OC	0	8	-1	70*	28*	12	AlphaScreen DR=>6.5
COc1ccc(-c2noc(CCC(=O)Nc3ccc(C)cc3)n2)cc1	2	-12	0	-2	·	·
O=C(CNCCN1CCCCC1)Nc1ccccc1N1CCOCC1	2	-5	0	86*	5	12
CC(C)n1c(-c2cccs2)nc2c(NCCCN3CCCC3=O)ncnc21	1	3	0	35	·	·
CCC(=O)NC(=S)NNC(=O)c1ccccc1O	-2	-10	-1	63*	13	69*
CC1CCCC(N2CCN(Cc3ccc(Cl)cc3)CC2)C1 (stereo not given)	0	10	0	73*	-8	-2
COc1cccc(C2=CC(c3ccc(OC)c(OC)c3OC)n3ncnc3N2)c1 (stereo not given)	1	-12	0	-9	·	·
COc1ccc(S(=O)(=O)CCC(=O)Nc2nc3ccc(OC)cc3s2)cc1	1	-19	0	54*	28*	-4
O=C(Cc1ccc(Cl)cc1)Nc1ccc(CN2CCOCC2)cc1	-1	-7	0	-4	·	·
COc1ccc(/C=N/NC(=O)CCC(=O)Nc2ccc(Cl)cc2C)cc1OC	-1	-1	0	-3	·	·
O=C(O)CCCNC(=O)/C=C/c1ccco1	1	3	0	62*	59*	3	AlphaScreen DR=>6.5
SMILES	GPR151 ag	TEAD-YAP block	FBW7 act	MITF primary	MITF confirm	AlphaScreen intf2	others
CC(=O)Oc1cc(-c2coc3cc(OC(C)=O)c(OC(C)=O)c(OC(C)=O)c3c2=O)cc(OC(C)=O)c1OC(C)=O	-2	8	0	73*	3	-6
CC(C)[C@H]1NC(=O)[C@H]2CN(C(=O)NC3CCCCC3)CCN2C1=O	1	5	0	76*	72*	-12	AlphaScreen DR=>6.5
CN(Cc1ccccc1)C1CCN(Cc2ccncc2)CC1	-1	4	0	81*	3	6
COC(=O)CCN1CCN(S(=O)(=O)c2ccccc2Br)CC1	0	7	0	85*	-4	-1
C=CCc1cc(Cl)ccc1OCCNCCO	-1	14	0	52*	5	-9
CN(C)c1cccc(Nc2ccc(-c3ccccc3C=O)cn2)c1	0	-16	-2	63*	56*	61*
CCOC(=O)C(=O)C1=CN(Cc2ccccc2)C=C(C#N)C1	2	-4	0	15	·	·
